Targets with a hit are over-represented here; the source holds about 6,500 in all. About 2% of all pairs of compound and target were hits. Values without a mark were called inactive.
Compound: COC(=O)C#Cc1ccccc1 [methyl 3-phenylpropiolate]
Test: log2 ratio of iodoacetamide-alkyne labeling of the cysteine site, DMSO over compound (competition); higher = stronger covalent engagement of the cysteine by the compound, active = 1 or more
Conditions: 500 µM; treatment time 1 h; system: HEK293T cell lysate
Outline: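 HEK293T lysate (2 mg/mL) was treated with DMSO or electrophile (500 µM, 1 h, ambient temperature), then iodoacetamide alkyne (1 h), clicked to sCIP-TMT reagents, pooled, trypsin-digested overnight at 37 °C, streptavidin-enriched and acid-eluted. Peptides were run on Orbitrap Eclipse LC-MS/MS with FAIMS and quantified in FragPipe. The log2 competition ratio per cysteine is mean control-channel over mean compound-channel reporter intensity. Duplicate channels and three replicates were used, and cysteines quantified in only one replicate were excluded.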

Chain of UniProt P34932 (P34932 whole entry, looked up): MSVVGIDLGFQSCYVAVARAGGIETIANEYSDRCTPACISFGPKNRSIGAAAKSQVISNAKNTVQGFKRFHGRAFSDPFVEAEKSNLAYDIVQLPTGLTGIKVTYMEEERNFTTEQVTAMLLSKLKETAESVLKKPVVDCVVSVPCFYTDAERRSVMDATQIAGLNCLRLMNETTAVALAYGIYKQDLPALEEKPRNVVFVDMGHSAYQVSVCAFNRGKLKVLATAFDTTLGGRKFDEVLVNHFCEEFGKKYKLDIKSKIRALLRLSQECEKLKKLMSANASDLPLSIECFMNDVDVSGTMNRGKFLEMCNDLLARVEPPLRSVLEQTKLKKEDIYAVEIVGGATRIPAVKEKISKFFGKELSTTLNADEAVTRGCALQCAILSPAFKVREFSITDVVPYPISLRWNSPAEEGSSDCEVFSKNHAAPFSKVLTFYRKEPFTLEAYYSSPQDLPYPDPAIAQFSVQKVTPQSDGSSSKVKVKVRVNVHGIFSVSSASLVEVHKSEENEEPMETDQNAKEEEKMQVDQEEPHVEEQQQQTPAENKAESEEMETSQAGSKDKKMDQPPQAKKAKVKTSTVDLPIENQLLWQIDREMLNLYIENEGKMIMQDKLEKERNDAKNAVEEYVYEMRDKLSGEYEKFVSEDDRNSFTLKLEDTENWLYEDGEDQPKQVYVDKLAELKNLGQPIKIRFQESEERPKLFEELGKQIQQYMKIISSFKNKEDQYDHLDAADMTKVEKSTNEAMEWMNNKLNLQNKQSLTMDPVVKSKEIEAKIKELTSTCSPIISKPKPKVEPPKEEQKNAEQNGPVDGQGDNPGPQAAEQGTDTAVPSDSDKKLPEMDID
Chain of UniProt P38432 (P38432 whole entry, looked up): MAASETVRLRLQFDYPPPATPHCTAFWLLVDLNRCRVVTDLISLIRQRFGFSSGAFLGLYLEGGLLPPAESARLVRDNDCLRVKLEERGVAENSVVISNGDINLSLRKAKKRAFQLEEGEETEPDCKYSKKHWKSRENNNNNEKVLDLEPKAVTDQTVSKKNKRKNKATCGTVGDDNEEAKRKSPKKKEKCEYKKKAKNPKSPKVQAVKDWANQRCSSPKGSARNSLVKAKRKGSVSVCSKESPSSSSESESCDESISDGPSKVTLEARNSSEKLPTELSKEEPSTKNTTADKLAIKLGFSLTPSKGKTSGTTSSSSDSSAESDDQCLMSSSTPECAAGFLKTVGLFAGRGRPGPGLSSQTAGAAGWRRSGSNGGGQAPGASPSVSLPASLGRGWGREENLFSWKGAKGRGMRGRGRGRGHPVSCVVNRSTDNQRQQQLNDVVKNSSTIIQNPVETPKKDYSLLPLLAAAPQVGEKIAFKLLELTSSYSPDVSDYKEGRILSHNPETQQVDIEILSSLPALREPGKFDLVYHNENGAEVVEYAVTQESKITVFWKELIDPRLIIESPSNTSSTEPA
Chain of UniProt P49327 (P49327 whole entry, looked up): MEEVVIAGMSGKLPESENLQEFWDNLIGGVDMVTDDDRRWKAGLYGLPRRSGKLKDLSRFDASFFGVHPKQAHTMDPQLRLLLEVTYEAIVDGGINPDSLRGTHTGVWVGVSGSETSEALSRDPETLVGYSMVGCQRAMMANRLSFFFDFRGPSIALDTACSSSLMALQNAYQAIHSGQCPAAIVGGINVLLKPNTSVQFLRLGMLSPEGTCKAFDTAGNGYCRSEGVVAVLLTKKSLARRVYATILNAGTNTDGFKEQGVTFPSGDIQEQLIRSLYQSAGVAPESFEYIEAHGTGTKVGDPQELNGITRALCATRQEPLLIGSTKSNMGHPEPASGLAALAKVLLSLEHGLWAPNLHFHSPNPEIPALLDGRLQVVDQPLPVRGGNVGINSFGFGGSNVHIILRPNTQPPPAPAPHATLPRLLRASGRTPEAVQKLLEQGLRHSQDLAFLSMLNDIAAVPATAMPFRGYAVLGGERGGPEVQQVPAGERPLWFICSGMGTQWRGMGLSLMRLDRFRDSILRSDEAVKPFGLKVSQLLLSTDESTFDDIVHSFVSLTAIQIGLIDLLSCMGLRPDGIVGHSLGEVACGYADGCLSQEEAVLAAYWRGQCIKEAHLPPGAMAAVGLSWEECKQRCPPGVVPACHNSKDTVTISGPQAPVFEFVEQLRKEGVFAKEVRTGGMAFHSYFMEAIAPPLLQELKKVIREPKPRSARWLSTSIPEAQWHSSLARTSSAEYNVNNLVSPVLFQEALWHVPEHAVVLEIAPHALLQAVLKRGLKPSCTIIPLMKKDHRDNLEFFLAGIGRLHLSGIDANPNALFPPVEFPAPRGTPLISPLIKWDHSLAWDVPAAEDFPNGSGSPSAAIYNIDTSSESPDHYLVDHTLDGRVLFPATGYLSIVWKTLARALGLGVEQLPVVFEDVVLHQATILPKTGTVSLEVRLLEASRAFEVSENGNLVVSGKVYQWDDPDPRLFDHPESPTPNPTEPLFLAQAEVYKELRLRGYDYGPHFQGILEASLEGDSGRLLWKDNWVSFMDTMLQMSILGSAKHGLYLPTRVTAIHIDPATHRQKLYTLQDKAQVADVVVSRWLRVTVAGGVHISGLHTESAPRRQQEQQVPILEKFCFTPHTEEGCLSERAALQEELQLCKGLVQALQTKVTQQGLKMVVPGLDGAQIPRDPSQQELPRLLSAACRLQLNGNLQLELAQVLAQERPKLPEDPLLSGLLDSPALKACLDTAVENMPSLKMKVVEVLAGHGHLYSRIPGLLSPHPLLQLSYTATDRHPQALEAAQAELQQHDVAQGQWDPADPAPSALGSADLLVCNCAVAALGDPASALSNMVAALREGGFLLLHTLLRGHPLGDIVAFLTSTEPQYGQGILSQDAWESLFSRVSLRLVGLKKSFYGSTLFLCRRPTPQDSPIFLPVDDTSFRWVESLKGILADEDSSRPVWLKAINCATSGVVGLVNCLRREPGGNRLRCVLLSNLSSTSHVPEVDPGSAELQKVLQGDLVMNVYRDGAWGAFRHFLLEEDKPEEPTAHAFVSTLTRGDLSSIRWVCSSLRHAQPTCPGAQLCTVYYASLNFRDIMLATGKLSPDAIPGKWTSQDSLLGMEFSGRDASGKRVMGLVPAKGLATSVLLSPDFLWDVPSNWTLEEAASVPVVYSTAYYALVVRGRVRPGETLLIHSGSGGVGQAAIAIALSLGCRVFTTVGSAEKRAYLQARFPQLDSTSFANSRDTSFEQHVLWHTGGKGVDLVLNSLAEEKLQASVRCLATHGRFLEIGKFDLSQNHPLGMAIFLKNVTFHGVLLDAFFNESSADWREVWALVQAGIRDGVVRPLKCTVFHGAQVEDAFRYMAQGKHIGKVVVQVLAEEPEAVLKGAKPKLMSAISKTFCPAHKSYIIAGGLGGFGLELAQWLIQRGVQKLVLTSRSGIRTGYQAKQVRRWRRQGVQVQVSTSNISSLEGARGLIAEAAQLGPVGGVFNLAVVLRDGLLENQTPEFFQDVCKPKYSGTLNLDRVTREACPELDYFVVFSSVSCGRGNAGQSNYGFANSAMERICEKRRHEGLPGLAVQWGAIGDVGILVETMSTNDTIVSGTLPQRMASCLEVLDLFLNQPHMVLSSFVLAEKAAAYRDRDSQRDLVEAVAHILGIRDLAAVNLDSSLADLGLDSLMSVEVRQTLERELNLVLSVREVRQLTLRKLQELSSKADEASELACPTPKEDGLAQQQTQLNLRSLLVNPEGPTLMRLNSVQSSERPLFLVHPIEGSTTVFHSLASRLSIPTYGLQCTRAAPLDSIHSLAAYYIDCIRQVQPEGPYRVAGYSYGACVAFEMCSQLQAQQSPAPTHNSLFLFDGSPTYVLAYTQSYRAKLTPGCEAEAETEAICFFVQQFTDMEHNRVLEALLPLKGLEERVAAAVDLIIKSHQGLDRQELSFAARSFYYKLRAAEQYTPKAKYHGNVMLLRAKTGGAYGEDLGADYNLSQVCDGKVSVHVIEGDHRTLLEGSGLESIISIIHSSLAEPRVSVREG
Chain of UniProt P45880 (P45880 whole entry, looked up): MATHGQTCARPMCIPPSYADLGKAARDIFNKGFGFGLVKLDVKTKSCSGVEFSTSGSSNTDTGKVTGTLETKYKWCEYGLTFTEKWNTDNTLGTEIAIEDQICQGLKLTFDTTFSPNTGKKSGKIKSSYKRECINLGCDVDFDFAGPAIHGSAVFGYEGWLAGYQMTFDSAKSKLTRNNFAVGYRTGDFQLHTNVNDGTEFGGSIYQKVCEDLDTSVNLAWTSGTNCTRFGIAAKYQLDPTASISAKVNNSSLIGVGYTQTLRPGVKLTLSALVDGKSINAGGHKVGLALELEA
Chain of UniProt P23246 (P23246 whole entry): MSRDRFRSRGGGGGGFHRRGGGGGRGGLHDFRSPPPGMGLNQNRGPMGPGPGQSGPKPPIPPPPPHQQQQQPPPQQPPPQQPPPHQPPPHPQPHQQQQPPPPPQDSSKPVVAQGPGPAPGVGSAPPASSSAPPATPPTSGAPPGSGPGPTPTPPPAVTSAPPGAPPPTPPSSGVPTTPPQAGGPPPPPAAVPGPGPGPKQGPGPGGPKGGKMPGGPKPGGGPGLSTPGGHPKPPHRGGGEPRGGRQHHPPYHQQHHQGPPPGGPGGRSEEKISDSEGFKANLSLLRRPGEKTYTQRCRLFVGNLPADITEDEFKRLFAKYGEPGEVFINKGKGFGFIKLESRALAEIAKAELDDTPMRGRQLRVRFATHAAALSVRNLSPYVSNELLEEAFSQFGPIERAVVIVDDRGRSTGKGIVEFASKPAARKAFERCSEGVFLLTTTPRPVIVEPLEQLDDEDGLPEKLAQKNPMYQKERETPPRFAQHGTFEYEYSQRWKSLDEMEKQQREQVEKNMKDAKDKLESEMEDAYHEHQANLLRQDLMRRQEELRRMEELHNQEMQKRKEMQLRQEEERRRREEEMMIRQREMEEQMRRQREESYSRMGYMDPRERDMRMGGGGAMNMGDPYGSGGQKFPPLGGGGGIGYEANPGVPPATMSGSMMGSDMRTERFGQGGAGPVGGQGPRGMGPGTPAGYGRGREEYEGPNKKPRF

Target	log2 ratio of iodoacetamide-alkyne labeling
EEF2 C567 (UniProt P13639)	0.0358
MCM5 C219 (UniProt P33992)	1.34 (active)
CCT8 C244 (UniProt P50990)	0.242
OAT C306 (UniProt P04181)	0.00204
TMPO C341 (UniProt P42166)	1.77 (active)
PPP2R1B C306 (UniProt P30154)	0.0579
COIL C126 (UniProt P38432)	0.729
MAP1B C2065 (UniProt P46821)	0.623
ACADSB C175 (UniProt P45954)	0.109
PHKA1 C1082 (UniProt P46020)	0.236
UniProt P49591_C431	-0.00377
HSPA4L C167 (UniProt O95757)	-0.00119
ETFB C71 (UniProt P38117)	0.579
ATIC C363 (UniProt P31939)	0.3
VDAC2 C210 (UniProt P45880)	1.39 (active)
SFPQ C297 (UniProt P23246)	-0.122
HNRNPH1 C267 (UniProt P31943)	0.211
SEPHS1 C31 (UniProt P49903)	0.175
PPP2R1A C154 (UniProt P30153)	0.637

Target	log2 ratio of iodoacetamide-alkyne labeling
ACAA1 C177 (UniProt P09110)	0.162
EEF2 C369 (UniProt P13639)	0.24
RPL4 C96 (UniProt P36578)	1.24 (active)
FLNA C1018 (UniProt P21333)	0.0782
GSR C102 (UniProt P00390)	0.154
NSF C11 (UniProt P46459)	0.206
CNP C111 (UniProt P09543)	0.0267
HSPA4 C417 (UniProt P34932)	0.208
HNRNPM C694 (UniProt P52272)	0.0717
EEF2 C557 (UniProt P13639)	-0.298
SHMT1 C96 (UniProt P34896)	0.0443
LMNA C570 (UniProt P02545)	0.553
FASN C1118 (UniProt P49327)	0.203
MAP1B C1228 (UniProt P46821)	0.169
IGF2R C2232 (UniProt P11717)	1.08 (active)
MTHFD2 C145 (UniProt P13995)	0.057
PEX5 C11 (UniProt P50542)	0.204
MBD4 C268 (UniProt O95243)	1.12 (active)

From the supplement of paper PMC11006884
